Drawing on PubChem BioAssay (NCI), this text covers growth for 13 compounds.

Compounds without any hit were thinned out: in the full panel of roughly 83,000, 20% have a hit.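 96-well plates, one dose, 48 hours. Percent growth reported; active if below 10.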 Values without a mark were called inactive. Calls of active or inactive are those of the source.

The assay deals with HL-60(TB) leukemia. The assay is described as follows: NCI-60 one-dose screen, 48 h (100 = growth as untreated, 0 = no growth, -100 = all killed). The following applies: 10 µM unless noted.
With `CN(C)CCN1C(=O)c2cccc3cc(N)cc(c23)C1=O`, the growth is 1.68% (active). Turning to `Clc1ccc2c(NCCCN3CCN(c4nc(N5CCOCC5)nc5ccccc45)CC3)ccnc2c1`, the growth was -51.5% (active). Then `CCCCCCNC(=O)Oc1ccc(/C(=C(\C)c2ccccc2)c2ccc(OCCCN(C)C)cc2)cc1`, with 78%; and `C[n+]1c(/C=C\C=C\N2CCCCC2)sc2ccccc21`, with -37.3% (active).

In the case of `COc1cccc(C2(C)Nc3ccccc3-c3nc4ccccc4n32)c1` (stereo not drawn), the growth was 89.1%.

On to `COc1ccc2nc(Cl)c(/C=C3\CC(c4ccccc4)=NN(c4ccccc4)C3=O)cc2c1`, for which the growth is 99%. Regarding `CC(C)(C)[Si](C)(C)OC1[C@@H](COC(=O)NC(=O)CCl)O[C@@H](n2cnc3c(N)ncnc32)[C@H]1O[Si](C)(C)C(C)(C)C` (stereo partly drawn), the growth was -48.3% (active).

`CC[C@]12C=CCN3CC[C@@]4(c5ccc(OC)cc5N(C)[C@H]4[C@@](O)(C(=O)OC)[C@@H]1OC(=O)CCC[P+](c1ccccc1)(c1ccccc1)c1ccccc1)[C@@H]32`: the growth is -53.1% (active). Then `CCN1CCN(c2nc(NNC(=O)c3ccc(OC)cc3)nc(N3CCN(C(c4ccccc4)c4ccccc4)CC3)n2)CC1`, with 18.7%; and `CNS(=O)(=O)c1n[nH]nc1-c1cc(C(C)(C)C)c(O)c(C(C)(C)C)c1`, with 95%; and `CCOC(=O)C1=C(CCl)N(C)C(=O)NC1c1ccc2c(c1)OCO2` (stereo not drawn), with 33.1%. As for `C/C(O)=C(\C=N\C(N)=S)C(=O)Nc1ccccc1`, the figure is 105%.

As to `O=C(/C=C\c1cccc([N+](=O)[O-])c1)c1ccccc1`, the growth was -43.8% (active).
